# From publication PMC5540273 (PLoS ONE, 2017)
# Tests used:
# Conditions in all cases: concentration: 1 μM, replicates: in singlicate; n = 1
# [1] = tested on: CDK2
# [2] = tested on: CDK3
# [3] = tested on: CDK4-cyclinD1
# [4] = tested on: CDK4-cyclinD3
# [5] = tested on: CDK4
# [6] = tested on: CDK5
# [7] = tested on: CDK7
# [8] = tested on: CDK8
# [9] = tested on: CDK9
# [10] = tested on: CDKL1
# [11] = tested on: CDKL2
# [12] = tested on: CDKL3
# [13] = tested on: CDKL5
# [14] = tested on: CHEK1
# [15] = tested on: CHEK2
# [16] = tested on: CIT
# [17] = tested on: CLK1
# [18] = tested on: CLK2
# [19] = tested on: CLK3
# [20] = tested on: CLK4
# 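Further: KINOMEscan kinase panel screen.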
SMILES,%Inh [1] [%],%Inh [2] [%],%Inh [3] [%],%Inh [4] [%],%Inh [5] [%],%Inh [6] [%],%Inh [7] [%],%Inh [8] [%],%Inh [9] [%],%Inh [10] [%],%Inh [11] [%],%Inh [12] [%],%Inh [13] [%],%Inh [14] [%],%Inh [15] [%],%Inh [16] [%],%Inh [17] [%],%Inh [18] [%],%Inh [19] [%],%Inh [20] [%]
CC(=O)Nc1n[nH]c2ncc(-c3ccccc3)cc12 [SB-548492],8,12,0,1,25,11,17,0,0,30,6,0,0,0,1,4,41,19,32,27
C[C@@H]1CCN(C(=O)CO)C[C@@H]1N(C)c1ncnc2[nH]ccc12,0,0,0,0,0,4,20,0,9,12,2,0,0,0,1,0,3,6,0,0
COc1cc2c(Nc3cccc(NC(=O)c4ccccc4)c3)ncnc2cc1OCCCN1CCOCC1 [GSK223810],0,5,0,0,0,0,0,14,0,0,3,0,0,0,0,29,10,10,0,16
Cl.Cl.c1ccc(-c2cc3ccncc3cc2OC2CCNCC2)cc1 [GSK1122999],0,10,0,0,11,0,0,15,2,10,10,0,7,3,0,55,64,32,4,71
Cl.c1ccc(Cn2ccc3cc(Nc4ncnc5ccccc45)ccc32)cc1 [GW275568],1,16,0,16,31,0,13,5,27,18,4,8,0,2,27,5,26,10,59,0
COc1ccc(-c2oc3ncnc(N)c3c2-c2ccc(OC)cc2)cc1 [SB-589132],0,6,27,12,59,0,0,62,0,5,2,0,2,0,0,0,29,0,0,0
O=C(c1ccc(-c2cc(-c3c[nH]nc3-c3ccccn3)ccn2)cc1)N1CCCC1 [GW792479],19,72,22,0,0,38,0,63,2,57,24,3,0,0,0,18,0,8,0,0
Cl.Cn1ccc(-c2cccc(Nc3ccnc4cc(-c5nccs5)ccc34)c2)n1 [GW525701],0,6,47,0,36,0,0,7,0,0,61,0,0,24,0,3,1,0,0,37
Cl.c1ccc(Cn2ncc3cc(Nc4ncnc5ccccc45)ccc32)cc1 [GW273749],7,0,0,11,15,0,1,0,0,0,8,0,3,0,30,26,42,6,0,4
CCC(CC)(CC)n1cnc2c(N)ncnc21 [SKF-97620],0,3,0,0,28,5,22,30,0,13,0,0,23,0,0,13,0,0,6,16
COc1ccc(NC(=O)Nc2ccc(C)c(-c3ccc(C(=O)Nc4ccncc4)cc3)c2)cc1 [GSK1398475],0,0,0,9,7,0,0,40,0,1,30,0,0,11,0,69,28,0,4,5
Fc1ccc(Nc2nccc(-c3c(-c4ccc(Cl)cc4)nn4ncccc34)n2)cc1F [GW829058],13,18,62,12,19,34,42,0,12,17,22,21,23,12,1,0,0,10,10,5
CC(C)N1CCC(n2cnc(-c3ccc(F)cc3)c2-c2ccnc(N)n2)CC1 [SB-223132],0,28,0,0,10,0,0,54,0,57,13,9,0,0,0,69,5,0,10,0
Nc1nc(-c2cccnc2)c(-c2ccnc3ccccc23)s1 [GW684083],0,11,16,0,41,0,0,46,0,13,20,0,0,0,11,45,14,0,100,38
Cc1ccc(O)cc1Nc1cc(C(F)(F)F)nc2ccc(-c3ccncc3)cc12 [GW630823],5,0,0,0,0,0,0,0,5,20,0,0,0,34,0,0,40,16,0,20
